Screening results as filed in PubChem.
A selection: hits, their analogues and other compounds. The true share with any hit is near 4.2%.
TRPV1 agonist – human TRPV1 agonism; TRPV1-expressing cells, Fluo-8 calcium influx, agonist mode; AID 540275; activation, % at 8.33 µM; hit rate 0.19% among 320,000; in the data active = activation above about 80%; inconclusive = between about 30% and that limit; note: 0% is about no effect
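TRPV1-expressing cells were cultured overnight at 35.5C and loaded with Fluo-8 calcium dye for 40 to 90 min at room temperature. After a 10 s baseline, compound was added and calcium influx was read kinetically for 3 min (ex 480/em 520 nm).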
D1 agonist – human D1 receptor agonism; HEK293 T-REx D1 cells, calcium flux, agonist mode; P21728; hit rate 1% among 360,000; AID 504660; activation, % at 2 µM; in the data active = activation above about 30%; note: 0% is about no effect
Target sequence (P21728 whole entry, looked up): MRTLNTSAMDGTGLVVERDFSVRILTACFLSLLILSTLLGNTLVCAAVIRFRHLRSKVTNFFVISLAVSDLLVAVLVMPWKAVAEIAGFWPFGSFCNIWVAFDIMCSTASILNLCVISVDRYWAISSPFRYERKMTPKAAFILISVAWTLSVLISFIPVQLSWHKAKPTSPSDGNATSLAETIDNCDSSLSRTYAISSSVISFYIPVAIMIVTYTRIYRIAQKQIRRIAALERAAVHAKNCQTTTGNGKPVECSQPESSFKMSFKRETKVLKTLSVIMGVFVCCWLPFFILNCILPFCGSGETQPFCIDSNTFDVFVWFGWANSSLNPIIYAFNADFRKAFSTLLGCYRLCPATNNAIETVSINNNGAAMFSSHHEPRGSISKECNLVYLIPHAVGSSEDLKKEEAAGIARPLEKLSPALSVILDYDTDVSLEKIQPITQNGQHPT
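Inducible HEK293 T-REx D1 cells, force-coupled to calcium signalling, were plated at 4000 cells/well with tetracycline and held overnight at 30 C. After no-wash calcium dye loading, compound-evoked calcium rise over 180 s flagged agonists.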
D1 potentiator – enhances dopamine response at the human D1 receptor | HEK293 TREx D1 cells, calcium flux, dopamine EC20 potentiation | potentiation, % at 10 µM | hit rate 0.036% among 360,000 | P21728; in the data active = potentiation above about 30%; note: 0% is about no effect
TRPV1 potentiator – human TRPV1 potentiation | hit rate 0.02% among 320,000 | potentiation, % at 8.33 µM | Q8NER1 | AID 540277 | TRPV1-expressing cells, Fluo-8 calcium influx, capsaicin EC20 potentiation; in the data active = potentiation above about 80%; inconclusive = between about 30% and that limit; note: 0% is about no effect
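TRPV1-expressing cells were cultured overnight at 35.5C and loaded with Fluo-8 calcium dye for 40 to 90 min at room temperature. After a 10 s baseline, compound was added and calcium influx was read kinetically for 3 min (ex 480/em 520 nm).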
D1 antagonist – antagonists of human D1 dopamine receptor; P21728; HEK293 TREx D1 cells, calcium flux, dopamine EC80; active compounds read low; activity change, negative = inhibition, % at 10 µM; hit rate 3.2% among 360,000; in the data active = activity change below about -30%; note: % is set by controls: 0 for no effect and ±100 for the full control effect
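After overnight tetracycline induction at 30 C, force-coupled D1 HEK293 cells took up a no-wash calcium dye at room temperature. Compounds were added and monitored 180 s, and the response to EC80 dopamine was then recorded.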
* hit, by the source's call; i = inactive; ? = inconclusive; . = no result given; ! = not active in a repeat.

SMILES | TRPV1 agonist | D1 agonist | D1 potentiator | TRPV1 potentiator | D1 antagonist
CN1CCN(C2Cc3ccccc3Sc3ccc(Cl)cc32)CC1 (stereo not given) | 6 | 7 | -6 | 2 | -105*
CC1=C(C(=O)Nc2ccccc2C)C(c2cccnc2)n2nc(SCc3ccccc3)nc2N1 (stereo not given) | . | 3 | -5 | . | -38*
COc1cc(C)ccc1OCCCCOc1ccccc1C(C)=O | 4 | 18 | -6 | 5 | -49*
CCS(=O)(=O)n1nc(-c2ccco2)nc1NCc1ccc(C(C)C)cc1 | . | 1 | 0 | . | 6
Cc1ccc(N(CC(=O)NCCc2ccc(Cl)cc2)S(=O)(=O)c2c(C)noc2C)cc1 | 3 | 8 | 4 | 1 | -34*!
CC(C)(C)c1ccc(OCCCNCc2ccccc2)cc1 | 7 | 61* | 5 | -16 | 26
COc1cc(C2C3CN(C)CC=C3C(C#N)=C(N)C2(C#N)C#N)ccc1OC(C)C (stereo not given) | -3 | 4 | -16 | 1 | -50*
O=C(NCC1CCCO1)c1c[nH]c2ccc(S(=O)(=O)Nc3cccc(C(F)(F)F)c3)cc2c1=O (stereo not given) | . | 0 | 2 | . | 12
CCOc1ccc(C(=O)CSc2nnc3cc(C)c4ccccc4n23)cc1 | . | 1 | -1 | . | 2
O=C(NC1CC(=O)N(c2ccc(Cl)cc2)C1)c1ccc(S(=O)(=O)N2CCOCC2)cc1 (stereo not given) | . | 0 | -2 | . | .
Cc1ccc(-n2c(=S)[nH]c3[nH]ncc3c2=O)cc1 | 0 | 3 | -4 | 2 | -31*
O=C(Cn1ncn2nc(-c3cccs3)cc2c1=O)NCc1ccccc1Cl | . | 2 | 1 | . | -12
CC1C2CC(C(CN(C)C)/C2=N/O)C1(C)C (stereo not given) | 1 | 2 | -5 | -10 | -51*
Cc1ccc(O)c(/C=N/NC(=O)CN2CCCC2)c1 | 1 | 4 | 0 | -4 | 5
Cc1cc(NC(=O)CSc2nc3ccccc3n2CC(=O)N2CCC(C)CC2)no1 | 2 | -1 | 0 | 3 | -10
Cc1cc(-c2csc(NC(=O)C3=COCCO3)n2)c(C)n1C | -2 | 0 | -4 | 9 | -12
Cc1ccc(S(=O)(=O)N2CCOCC2)cc1C(=O)Nc1ccc2c(c1)CCC2 | 83* | 3 | -3 | -25 | -4
O=C(NCCCc1ccccc1)C1CCC(=O)N(Cc2ccc(Cl)cc2)C1 (stereo not given) | 15 | 6 | -3 | -12 | -41*
COc1ccc(OC)c(NC(=O)Cn2ccc3ccccc3c2=O)c1 | . | -1 | -3 | . | 0
CCOC(=O)COc1ccc(S(=O)(=O)Nc2ccc3c(c2)OCCO3)cc1 | 1 | 33* | -5 | 7 | -20
CCOC(=O)CCP(=O)(O)C(O)c1ccc(OC)cc1 (stereo not given) | -1 | 1 | -3 | -3 | -1
Cc1cc(C)cc(NC(=O)c2cc(S(=O)(=O)N3CCC(C)CC3)cn2C)c1 | . | 3 | 1 | . | 8
CCNc1ccc(C(=O)OCC(=O)NCc2ccccc2Cl)cc1[N+](=O)[O-] | -2 | 2 | -1 | -13 | -88*
CCC(=O)N1CCN(c2nc(-c3ccccc3)c3c(c2C#N)CCCC3)CC1 | 102* | 2 | 0 | -1 | 3
Cc1noc(C)c1S(=O)(=O)N1CCN(c2ccccc2)CC1 | 3 | 0 | . | -11 | -63*
SMILES | TRPV1 agonist | D1 agonist | D1 potentiator | TRPV1 potentiator | D1 antagonist
CCOc1ccc(CN2C(=O)c3ccccc3Sc3ccc(C(=O)NCCCN4CCOCC4)cc32)cc1 | 4 | 30*! | 0 | -1 | 6
CC(=O)c1cccc(NC(=O)[C@H](Cc2ccccc2)N2Cc3ccccc3C2=O)c1 | . | 2 | 2 | . | 1
O=C1CC(c2ccccc2C(F)(F)F)c2c(c3ccccc3[nH]c2=O)O1 (stereo not given) | . | -1 | 4 | . | 1
COc1ccc(CCN2C(=O)c3[nH]nc(-c4ccccc4O)c3C2c2ccc(OC)cc2)cc1 (stereo not given) | . | 0 | 3 | . | 6
NC(=O)C1CCN(C(=O)COc2ccc3ccccc3c2Br)CC1 | ? | 3 | -7 | -21 | -64*
Cc1ccc(S(=O)(=O)N(C)C)cc1NC(=O)C1CCN(C(=O)Nc2ccccc2)CC1 | -1 | 2 | -6 | -2 | -34*
Cc1ccc(C(=O)Nc2ccc(C)c(S(=O)(=O)N3CCOCC3)c2)c(C)c1 | 27 | 6 | -12 | -15 | -42*
CC(=O)c1ccccc1OCCOCCOc1ccccc1C(C)=O | 4 | 25 | -7 | 0 | -34*
Cc1ccc(OCC(=O)Nc2ccc3nc(SCC(=O)N4CCOCC4)sc3c2)cc1 | . | 5 | -1 | . | -11
O=C(C1CCCN(S(=O)(=O)c2ccc(Br)cc2)C1)N1CCOCC1 (stereo not given) | 25 | 6 | 6 | -35 | -53*
O=C(CN1C(=O)CSc2ccc(S(=O)(=O)N3CCCC3)cc21)Nc1cccc(Cl)c1 | . | 3 | -2 | . | 2
CCCCCSc1nc2sc3c(c2c(=O)n1-c1ccc(OC)cc1)CCN(C(C)=O)C3 | . | 2 | 2 | . | 38
CC(C)C(OC(=O)CNC(=O)c1ccccc1)C(=O)Nc1cc(C(F)(F)F)ccc1Cl (stereo not given) | . | 2 | 10 | . | 20
COc1ccc(CNC(=O)C2CCN(c3nnc(-n4c(C)ccc4C)s3)CC2)c(OC)c1 | . | -1 | -3 | . | -2
CN(CC1CCOCC1)C(=O)CC1C(=O)NCCN1Cc1cccc(C(F)(F)F)c1 (stereo not given) | 9 | 2 | 6 | -14 | -77*
O=C(C1=C[C@@H](c2ccc(Br)cc2)C[C@@H](OCCCCO)O1)N1CCN(Cc2ccc3c(c2)OCO3)CC1 | 29 | 24 | -2 | -5 | -28
CCC1=NN(C(=O)c2ccc(Cl)cc2)C(O)(c2ccc(C)cc2)C1 (stereo not given) | 19 | 3 | -3 | 15 | -12
Cc1ccc(Cl)cc1NC(=O)Nc1cn(CC(C)C)c(=O)c2ccccc12 | . | 4 | -1 | . | 7
CSc1cccc(NC(=O)c2cc(S(=O)(=O)N3CCc4ccccc43)cn2C)c1 | -1 | 9 | 0 | -13 | -56*
O=C(NC1CCCc2ccccc21)c1ccc(=O)[nH]c1 (stereo not given) | 2 | 1 | -2 | -9 | -39*
COc1cc(-c2noc(C)c2-c2ccc3[nH]ccc3c2)cc(OC)c1OC | -1 | 7 | 4 | 9 | -18
CCSc1nsc(NC(=O)Nc2ccc(F)cc2F)n1 | 1 | 24 | -12 | 26 | -16
COCCN1C=C2C(=O)C(C)(OC(=O)c3cccs3)C(=O)C=C2C=C1CCCC(=O)OC (stereo not given) | -2 | 6 | -6 | ? | -36*
CC(C)c1ccc(/C=N/NC(=O)c2ccc(-n3cnnn3)cc2)cc1 | ? | 2 | -1 | -14 | -15
COc1cc(/C=C2/SC(=Nc3ccc(O)cc3)NC2=O)cc(OC)c1O | 12 | 47* | -4 | -10 | -5
CC(=O)CSc1nc2ccccc2o1 | -1 | 0 | -8 | 8 | 11
COc1cccc(N=Nc2c(N)[nH]n3c(=O)cc(-c4ccccc4)nc23)c1 | -3 | 2 | -5 | 22 | -40*
CN(Cc1ccc(F)cc1)C(=O)c1cccc(S(=O)(=O)N2CCN(c3ccccc3)CC2)c1 | 3 | 2 | -1 | -2 | -9
